Screening data deposited in PubChem by National Center for Advancing Translational Sciences (NCATS).
Compounds with a hit are over-represented: about 2.3% of the library has one in this group of screens.
FUS yeast rescue: qHTS for Suppressors of FUS Proteinopathy: Primary screen using FUS-linked yeast assay; Potency, µM (doses to about 76.6 µM), hits mostly activators; S. cerevisiae FUS-expressing, growth rescue, OD600, 24 h; 0.24% of 390,000 active;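 also: plate controls were DMSO vehicle for no effect and reference control for full effect; nearly all actives have a fitted effect of over 55% in size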
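Galactose (2%) drives FUS expression in yeast precultured in raffinose; seeding density OD 0.005. Test compounds incubated 24hr at 30C and 99% humidity before absorbance at 600 nm was measured.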
TDP43 rescue: qHTS of TDP-43 Inhibitors; TDP-43 expressing yeast growth rescue, BacTiter-Glo, 24 h; Potency, µM (doses to about 46.1 µM), without a hit: at the highest dose growth rescue (activation), hits mostly activators; 1.8% of 410,000 active; also: % of control where 0% means no effect; nearly all actives have a fitted effect of over 50% in size
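Galactose-induced TDP-43 yeast, OD600=0.02, compound pinned; 24 hr, 30 deg C; BacTiter-Glo luminescence for growth. Inhibitors of TDP-43 toxicity read as activators.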
Abeta rescue: qHTS for compounds that reverse cellular toxicity of Amyloid beta (A-beta) peptide in yeast: Primary Screen; yeast expressing A-beta42, growth rescue, OD600, 48 h; response scale: 0% DMSO, 100% iron-clioquinol control; Potency, µM (highest dose often 46.1 µM), hits mostly activators; 0.063% of 410,000 active; AID 1347071, 2019; also: nearly all actives have a fitted effect of over 55% in size
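Yeast growth medium received pinned compounds, then yeast cells expressing toxic A-beta were added; plates incubated at 30 C for 48 hr. Growth read as absorbance at 600 nm, normalized to DMSO and equimolar FeCl3 plus clioquinol controls.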
aSyn yeast inh: qHTS of alpha-syn Inhibitors. Yeast expressing alpha-synuclein, growth rescue, BacTiter-Glo, 24 h. 0.14% of 370,000 active. Potency, µM (top dose mostly 46.1 µM), for inactives: at the highest dose growth rescue (activation), actives largely listed as activators; also: % of control where 0% means no effect; nearly all actives have a fitted effect of over 65% in size
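Screening used galactose-induced yeast with toxic alpha-synuclein levels, exposed to compound for 24 hr at 30 deg C. Cell growth, read with BacTiter-Glo luminescence, gave the measured signal.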
Chronic BCR inh: qHTS Assay to Find Inhibitors of Chronic Active B-Cell Receptor Signaling; 0.05% of 340,000 active; ABC-DLBCL IkBa-CBG/CBR reporter, luminescence ratio, 4 h; AID 493014, 2011; Potency, µM (top dose mostly 46.1 µM), for inactives: at the top dose activity change, negative = inhibition, most hits filed as inhibitors; active = well fitted inhibition curve with a large enough effect in the signal ratio, with a control signal flat, not every such curve was filed as active; inconclusive = small, poorly fitted or top-dose-only effect, or effect the other way, or a change in a side signal; the % refers to the signal ratio;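 also: plate controls were basal doxycycline-induced cells for no effect and cells given 10 µM MG132 for full effect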
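TMD8 human ABC-DLBCL cells with doxycycline-inducible IκBα–green luciferase fusion and unfused red luciferase, in 0.5% FBS medium; compounds up to 46 uM, 4 h at 37C. Green/red luminescence ratio, filter-overlap corrected, fitted to concentration-response curves.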
uPA surface inh: qHTS for Inhibitors of Cell Surface uPA Generation | cell surface uPA generation assay, qHTS | Potency, µM (titrated, usually from 38.3 µM), for the others: at the highest dose activity change, negative = inhibition, usual class: inhibitors | 0.31% of 330,000 active | AID 540303, 2011; active = well fitted inhibition curve with a large enough effect; inconclusive = small, poorly fitted or top-dose-only effect; inactive = no such curve, though single readings can be large or run the other way; tested in mouse RAW 264.7 cells; also: % is scaled to controls: 0 for no effect and ±100 for the full control effect; nearly all actives have a fitted effect of over 55% in size
Numbers without * were called inactive; i = inactive; u = inconclusive; x = no result shown; [ ] = another dose, or the depositor's remark. Unless noted, calls follow the shape of the dose curve; as a rule, active = well fitted curve in the direction sought with a large enough effect; inconclusive = small, poorly fitted or top-dose-only effect, or another doubt; inactive = no such curve, though single readings can be large; an effect the other way counts as inactive or inconclusive. Potency is read from the fitted curve at half-maximal effect.

SMILES	FUS yeast rescue	TDP43 rescue	Abeta rescue	aSyn yeast inh	Chronic BCR inh	uPA surface inh
CC1(C)CC2(CCO1)OC(=O)CC2C(=O)NCCc1ccccc1 (stereo unspecified)	i	21%	i	-15%	10%	2%
CC(=O)c1cccc(-c2ccnc3c2CC(C(=O)Nc2ccc4c(c2)OCO4)O3)c1 (stereo unspecified)	u	25µM*	i	14%	x	x
COc1ccc(-c2noc(N(c3nc(-c4ccc(OC)c(OC)c4)no3)c3ccccc3OC)n2)cc1OC	i	-2%	i	x	x	x
COc1cccc2nc3cc(C)c(C)cc3nc12	i	-66%	i	-47%	u	3.2µM*
O=C1ON=C(c2ccccc2)/C1=C/c1ccc(O)c(O)c1	i	u	i	5µM*	12%	u
CC(=O)Oc1ccc2c(=O)oc(-c3ccccc3)nc2c1	i	-17%[1.82 µM]	i	-6%	u	1%
COc1cc(/C=C/C(=O)Nc2cc(C(F)(F)F)ccc2Cl)cc(OC)c1OC	i	22µM*	i	0%	-5%	8%
COc1cc(Cn2c(=O)sc3ccccc32)ccc1OC(C)C	i	21%	i	x	x	x
COc1ccc2[nH]c(-c3ccc(C)cc3)cc(=O)c2c1	i	2%	i	-10%	u	2.8µM*
Clc1cccc(CSc2nc3ccncc3[nH]2)c1	i	11%	i	12%	-10%	4.5µM*
O=C(COC(=O)c1ccccc1Cl)Nc1cccc(S(=O)(=O)N2CCCCC2)c1	i	22%	i	10%	x	x
CCc1c(C)c2c(C)nn(-c3ccccc3)c2oc1=O	i	25µM*	i	7%	11%	0%
Cc1cccc(CNC(=O)C2CCC(=O)N(Cc3ccccc3F)C2)n1 (stereo unspecified)	x	-9%	i	-2%	0%	11%
O=c1oc2ccccc2cc1-c1csc(NN=C2CCCCC2)n1	13µM*	-10%	i	3%	-9%	-4%
Nc1ccc2nc(SCc3ccccc3F)sc2c1	i	13µM*	i	29%	u	-6%
CN(C)c1nc(Oc2ccc(OCCOc3ccccc3)nn2)nc(N(C)C)n1	i	-2%	i	-2%	-6%	14%
CN(C)c1cc(-c2ccc([N+](=O)[O-])cc2)oc(=O)c1Cl	i	u	i	0%	u	-2%
O=C(NCc1cccc(Cl)c1)c1ccc2c(c1)OCCO2	i	10µM*	i	1%	-8%	0%
C#CCN(C[C@H]1[C@H](OC(=O)NCc2ccco2)[C@H](OC(=O)NCc2ccco2)C[C@H]2C(=O)N(c3ccccc3)C(=O)[C@@H]12)S(=O)(=O)c1ccc(C)cc1	16µM*	0%	i	0%	x	x
COc1ccc(-c2nc3c4ccccc4ccn3c2Cc2ccc(C)cc2)cc1OC	i	10µM*	i	22%	x	x
CCCc1nc(N)sc1C(=O)OCC	i	1%	i	-16%	-10%	-5%
Cc1cc(C)c2sc(NC(=O)C3=COCCO3)nc2c1	u	18µM*	i	-2%	u	-7%
COc1ccc(-c2ccc(=O)n(Cc3ccc([N+](=O)[O-])cc3)n2)cc1	i	15%	x	12%	u	-8%
CC(C)=CC(=O)O[C@@H]1Cc2c(ccc3ccc(=O)oc23)OC1(C)C	i	-2%	i	8%	0%	8%
Cc1ccc(Cl)c2sc(NC(=O)C3=COCCO3)nc12	i	11µM*	i	-7%	u	-1%
CC(=O)N1CCN(S(=O)(=O)c2cccc(C(=O)N(Cc3ccccc3)c3ccc(C)cc3)c2)CC1	i	-8%	i	-5%	-2%	-4%
